In PubChem BioAssay (NCI):
Compounds without any hit were thinned out: in the full panel of roughly 83,000, 20% have a hit.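 Plates (96-well) were seeded with cells, treated with compound at one concentration, and incubated for 48 hours before percent growth was determined.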 A number with no mark means an inactive call. Calls of active or inactive are those of the source. Rule for the calls: active = growth percent below 10; inactive = the rest.

Assays:
Test in all cases: NCI-60 one-dose screen, 48 h (100 = growth as untreated, 0 = no growth, -100 = all killed)
Details in all cases: 10 µM unless noted
DU-145 prostate = test system: DU-145 prostate
K-562 leukemia = test system: K-562 leukemia
MALME-3M melanoma = test system: MALME-3M melanoma
MDA-MB-231 breast = test system: MDA-MB-231 breast
RXF 393 renal = test system: RXF 393 renal
SF-268 CNS = test system: SF-268 CNS
SF-295 CNS = test system: SF-295 CNS
SF-539 CNS = test system: SF-539 CNS
UACC-257 melanoma = test system: UACC-257 melanoma
M14 melanoma = test system: M14 melanoma
HCT-15 colon = test system: HCT-15 colon
HT29 colon = test system: HT29 colon
SNB-75 CNS = test system: SNB-75 CNS
SNB-19 CNS = test system: SNB-19 CNS
U251 CNS = test system: U251 CNS
PC-3 prostate = test system: PC-3 prostate
SK-MEL-5 melanoma = test system: SK-MEL-5 melanoma
UACC-62 melanoma = test system: UACC-62 melanoma
LOX IMVI melanoma = test system: LOX IMVI melanoma
SK-MEL-28 melanoma = test system: SK-MEL-28 melanoma

SMILES | growth (DU-145 prostate) | growth (K-562 leukemia) | growth (MALME-3M melanoma) | growth (MDA-MB-231 breast) | growth (RXF 393 renal) | growth (SF-268 CNS) | growth (SF-295 CNS) | growth (SF-539 CNS) | growth (UACC-257 melanoma) | growth (M14 melanoma) | growth (HCT-15 colon) | growth (HT29 colon) | growth (SNB-75 CNS) | growth (SNB-19 CNS) | growth (U251 CNS) | growth (PC-3 prostate) | growth (SK-MEL-5 melanoma) | growth (UACC-62 melanoma) | growth (LOX IMVI melanoma) | growth (SK-MEL-28 melanoma)
O=c1[nH]c2cc(Cl)c(Cl)cc2n2cc3ncccc3c12 | 100% | 65.5% | 128% | 89.4% | 112% | 95.1% | 58.5% | 112% | 97.8% | 101% | 85.9% | 67.9% | 67.2% | 86.8% | 72.6% | 72.8% | 84.8% | 57.8% | 81.6% | 120%
CCOC(=O)c1cnc2ccc(Br)cc2c1Nc1cccc(S(N)(=O)=O)c1 | 103% | 90.7% | 101% | 89.9% | 90.8% | 88.1% | 95.5% | 99% | 105% | 110% | 90.8% | 107% | 80.6% | 88% | 91.9% | 94.5% | 89.1% | 103% | 101% | 109%
COc1ccc(C2CC(c3cc(OC)c(OC)c(OC)c3)=NN2C(C)=O)cc1OCC(=O)Nc1nc2ccc(C(F)(F)F)cc2s1 (stereo not given) | 48.5% | 83.8% | 68.7% | 44.8% | 33.5% | 71.3% | 61.4% | -32.9% (active) | 67.1% | 68% | 76.2% | 79.8% | 37% | 74.2% | 67% | 67.8% | 15.1% | 52.5% | 32.5% | 65.5%
CCCCCCNC(=O)Nc1ncnc2c1ncn2-c1ccccc1 | 108% | 106% | 115% | 92.8% | 106% | 103% | 90.1% | 94% | 105% | 104% | 95.2% | 99.4% | 72.7% | 94.2% | 94.8% | 89.4% | 98.3% | 97.6% | 102% | 104%
O=[N+]([O-])c1cc([N+](=O)[O-])c(NN=C(c2ccc(O)cc2)c2ccc(O)cc2)cc1Cl | -77.9% (active) | 101% | -51.6% (active) | -70.4% (active) | -76.5% (active) | -91.8% (active) | 104% | -51.9% (active) | -79.9% (active) | -86.8% (active) | -85.8% (active) | -82.6% (active) | -15.6% (active) | 89.4% | -99.9% (active) | -80.8% (active) | 59.5% | 18.4% | -94% (active) | -90.3% (active)
COc1ccc2c(c1)c(-c1noc(C(=O)c3cn(C)c4ncc(Br)cc34)n1)cn2C | 50.4% | 71% | 28.1% | 25.4% | 27.9% | 62.8% | 89% | 25.7% | 92.8% | 91.3% | 68.4% | 58% | -12.8% (active) | 78.7% | 68.6% | 39.7% | 50.6% | 65.6% | 70.9% | 71.1%
O=C(N/N=C/c1c(Cl)cccc1Cl)c1cccc(Nc2ccnc(C(F)(F)F)c2)c1 | 120% | 104% | 113% | 76.8% | 111% | 125% | 90.3% | 92.9% | 102% | 80.8% | 78.5% | 96.7% | 93.7% | 85.7% | 89.6% | 77% | 54.6% | 72.5% | 83.7% | 99.3%
COc1cc(-c2nc(SCCC(C)C)nc(Nc3ccccc3)c2C#N)cc(OC)c1OC | 97.1% | 93.7% | 104% | 59.8% | 114% | 95.9% | 100% | 96.2% | 107% | 100% | 96.8% | 82.3% | 66.8% | 99.4% | 85% | 83.8% | 97.3% | 71.8% | 99.4% | 103%
Ic1ccc2[nH]cc(SSc3c[nH]c4ccc(I)cc34)c2c1 | 72.5% | 9.29% (active) | 73.2% | 7.64% (active) | 46.4% | -18.1% (active) | -19.1% (active) | 21.3% | 34.6% | 27.6% | 15.6% | 32% | 46.6% | 13.3% | 18.3% | 7.98% (active) | 86.6% | 45.4% | 4.6% (active) | 40.9%
O=C(NCc1ccccc1)C(Cl)Cl | 110% | 108% | 101% | 102% | 107% | 99.7% | 95.7% | 97.4% | 102% | 101% | 98.2% | 99.2% | 102% | 96.7% | 99.4% | 101% | 101% | 93.1% | 101% | 96.1%
COc1cc(OC)cc(C(=O)Nc2cc(-c3cccnc3)nc(NCCCN3CCOCC3)n2)c1 | 104% | 74.1% | 110% | 79.6% | 93.9% | 94.1% | 101% | 91.1% | 88.6% | 104% | 90.6% | 85.2% | 109% | 98.7% | 90.6% | 85.4% | 68.3% | 97.6% | 88.1% | 101%
C=CCCCCCCCCC(=O)OC(C)C | 101% | 107% | 78.9% | 97.4% | 93.2% | 96.9% | 98.8% | 104% | 94.9% | 96.4% | 99.1% | 98.6% | 103% | 105% | 96.1% | 99.7% | 95.9% | 105% | 100% | 104%
CCC(C)[C@H](NC(=O)NC(=O)NC(=O)CI)C(=O)OC (stereo not given in full) | 108% | 6.27% (active) | -44.9% (active) | 46.8% | 85.3% | 94.3% | 89.4% | 91.5% | 85% | 71.2% | 14.9% | 42.3% | 92.1% | 93.8% | 93.2% | 93.3% | 91.5% | 88.9% | -79.2% (active) | 87.7%
CCCCCCCCCCCCNC(=S)N/N=C/c1ccccc1O | 68.1% | 61.2% | 98.9% | 78.8% | 107% | 65.5% | 70.7% | 85.4% | 98.2% | 78.1% | 56.9% | 36.6% | 81.1% | 80.2% | 78.4% | 69.5% | 88.8% | 77.7% | 60.5% | 93.3%
Fc1cc2[nH]ncc2c2c3c(c(-c4cn[nH]c4)nc12)CCCC3 | 7.37% (active) | 15.4% | -14.8% (active) | 3.56% (active) | -56% (active) | 3.1% (active) | 9.21% (active) | -30.7% (active) | -22.2% (active) | 1.03% (active) | 4.51% (active) | 11% | 3.38% (active) | 8.75% (active) | -1.45% (active) | 7.08% (active) | -69.4% (active) | -48% (active) | 0.769% (active) | 2.87% (active)
